Assay [1] deals with Cytochrome P450 3A4 (Homo sapiens) (UniProt P08684). Nature of the assay: qHTS Assay for Inhibitors and Substrates of Cytochrome P450 3A4 (AID 884). Also: series mostly up to about 57 µM; % is scaled to controls: 0 for no effect and ±100 for the full control effect; nearly all actives have a fitted effect of over 50% in size. Put shortly: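 20 nM human CYP3A4 with 25 uM Luciferin-PPXE (at KM) in 200 mM KPO4, preincubated 10 min with compound; NADPH regeneration started a 60 min RT reaction. Luciferin detected by luminescence, normalized to 57 uM ketoconazole as full inhibition.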
For orientation: In qHTS, concentration-response curves come from the screen itself.

Assay [2] is described as follows: Cell Viability - LYMP2-004 (AID 966).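 Also: plate controls were DMSO only for no effect and tetraoctylammonium bromide control for full effect; nearly all actives have a fitted effect of over 65% in size.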 Put shortly: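 Lymphoblastoid LYMP2-004 cells, 2500 per well, were preincubated for 5 hr and then treated with compound for 24 h at 37 C in complete medium. Viability was read as cellular ATP by CellTiter-Glo luminescence, and AC50 values were taken from Hill fits to concentration-response data.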
Assay [3] deals with Estrogen receptor (Homo sapiens) (UniProt P03372). Nature of the assay: qHTS assay for small molecule antagonists of estrogen receptor alpha signaling (AID 588513; active = well fitted curve in the direction sought with a large enough effect in the signal ratio, with a control signal flat, not every such curve was filed as active; the % refers to the signal ratio; also: % is scaled to controls: 0 for no effect and ±100 for the full control effect). An outline of the steps:
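Cells were plated at 5000/well and incubated 4 h at 37 C. Compounds were added as 1:2 dilution series, duplicates. 17-beta-estradiol (0.5nM final) was added for 18 h before CCF4 detection.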

Assay [4] deals with Glucocorticoid receptor (Homo sapiens) (UniProt P04150). The assay is described as follows: qHTS assay for small molecule agonists of glucocorticoid receptor signaling (AID 588532; active = well fitted curve in the direction sought with a large enough effect in the signal ratio, with a control signal flat; the % refers to the signal ratio;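 also: 100% = dexamethasone at 0.1 µM and 0% = DMSO only wells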). Particulars: HeLa MMTV-bla, beta-lactamase ratio, agonist, 18 h; stronger effect = higher value; percent of dexamethasone control, DMSO zero. Put shortly:
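HeLa GRE-bla reporter cells; 18 h compound exposure at 37 C; 2 h CCF4 loading at room temperature; fluorescence at 460 and 530 nm; EC50 by Hill equation.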

Assay [5] shares this target. Nature of the assay: qHTS assay for small molecule antagonists of glucocorticoid receptor signaling (AID 588533; active = well fitted inhibition curve with a large enough effect in the signal ratio, with a control signal flat, not every such curve was filed as active; the % refers to the signal ratio; also: % is scaled to controls: 0 for no effect and ±100 for the full control effect). An outline of the steps: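 Antagonist-mode qHTS: compound titrations added to GRE-bla HeLa cells, then dexamethasone 2 nM final; 18 h, 37 C. CCF4 FRET fluorescence normalized to dexamethasone and DMSO; IC50 from Hill fit.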
Assay [6] is described as follows: qHTS assay for small molecule antagonists of peroxisome proliferator-activated receptor delta signaling (AID 588535; active = well fitted inhibition curve with a large enough effect in the signal ratio, with a control signal flat, not every such curve was filed as active; the % refers to the signal ratio;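 as to max response: cells co-treated with a PPAR-delta agonist as stimulator during compound exposure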). As to conditions: HEK293T PPARd-UAS-bla, beta-lactamase FRET ratio, 18 h; 460 nm channel. Put shortly:
(§1)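 Antagonist-mode beta-lactamase reporter (GeneBLAzer PPAR-delta-UAS-bla) in HEK293T cells, 2% charcoal/dextran FBS, 4000 cells/well. Compound titrations, 18 h at 37 C; CCF4 ratio read, IC50 and efficacy from Hill fits.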

Assay [7] has as its target Peroxisome proliferator-activated receptor delta (Homo sapiens) (UniProt Q03181). Described as above. Put shortly: as §1
Assay [8] addresses Thyroid hormone receptor beta (Homo sapiens) (UniProt P10828). Nature of the assay: qHTS assay for small molecule agonists of thyroid hormone receptor beta signaling (AID 588545; calls by dose curve;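 also: 0% = DMSO only and 100% = 10 nM T3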). An outline of the steps: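 Compounds were tested as agonists in TR-UAS-bla-GripTite HEK 293 cells. After 18 hrs at 37 C, CCF4 substrate was added and fluorescence read after 2 hrs at room temperature.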

Assay [9] shares this target. Nature of the assay: qHTS assay for small molecule antagonists of thyroid hormone receptor beta signaling (AID 588547; active = well fitted inhibition curve with a large enough effect in the signal ratio, with a control signal flat, not every such curve was filed as active; the % refers to the signal ratio;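 also: cells stimulated with 0.4 nM T3 agonist during compound exposure; series mostly up to about 77 µM; % is scaled to controls: 0 for no effect and ±100 for the full control effect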). As to conditions: TR-UAS-bla HEK293, beta-lactamase ratio, antagonist mode, 18 h. An outline of the steps: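 TR-UAS-bla GripTite HEK293 cells in 2% charcoal/dextran FBS medium; compounds 0.59 nM to 92 uM with T3 at 0.4nM final, 18 h at 37 C. Beta-lactamase read by CCF4 fluorescence (460/530 nm); Hill fits gave IC50 and efficacy.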

Assay [10] is described as follows: qHTS assay for small molecule antagonists of the retinoid-related orphan receptor gamma (ROR-gamma) signaling pathway - cell viability counter screen (AID 720652; active = well fitted curve in the direction sought with a large enough effect in the repeat runs; an effect the other way counts as inactive or inconclusive;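 also: CHO reporter cells with doxycycline-induced ROR-gamma expression; series mostly up to about 92 µM; compound exposure lasted 16 hr before ATP read; % is scaled to controls: 0 for no effect and ±100 for the full control effect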). Put shortly:
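CHO cells carrying TET-inducible ROR and RORE-luciferase reporter, plated 5 hr, then dosed with compound plus doxycycline. After 16 hr at 37 C, viability read as intracellular ATP by CellTiter-Glo luminescence.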

Assay [11] deals with Nuclear receptor subfamily 1 group I member 2 (Rattus norvegicus) (UniProt Q9R1A7). Nature of the assay: qHTS assay for small molecule activators of the rat pregnane X receptor (rPXR) signaling pathway (AID 651751; call rule not given here; also: 0% is about no effect). As to conditions: rPXR reporter cells, luciferase (One-Glo), 24 h.
Assay [12] can be described thus: qHTS assay for small molecule activators of the human pregnane X receptor (PXR) signaling pathway (AID 720659; call rule not given here; also: 0% is about no effect).
A short description of assay [13]: Cell Viability - LYMP2-009 (AID 968).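 Also: series mostly up to about 92 µM; 0% = DMSO alone and the full-kill end = tetraoctylammonium bromide at 92 µM; nearly all actives have a fitted effect of over 55% in size.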
Assay [14] is described as follows: Cell Viability - LYMP2-012 (AID 982).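 Also: cellular ATP by luciferase luminescence where a drop means cytotoxicity; cells exposed to compound for one day before reading; 0% = DMSO only and full loss = 92 µM tetraoctylammonium bromide; nearly all actives have a fitted effect of over 55% in size.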
Assay [15] in a line: Cell Viability - LYMP2-016 (AID 984).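 Also: cells exposed to compound for 24 hours at 37 °C; % is scaled to controls: 0 for no effect and ±100 for the full control effect; nearly all actives have a fitted effect of over 55% in size.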 An outline of the steps:
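Acute toxicity in a Coriell human lymphoblastoid line is scored as loss of intracellular ATP over 24 h of treatment in complete medium. CellTiter-Glo signal is fitted across concentrations with the Hill equation to give AC50.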

Assay [16] can be described thus: Cell Viability - LYMP2-020 (AID 986).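 Also: series mostly up to about 92 µM; plate controls were DMSO only for no effect and tetraoctylammonium bromide at 92 µM for full effect; nearly all actives have a fitted effect of over 55% in size.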 Put shortly:
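Human lymphoblastoid LYMP2-020 cells (2500/well) preincubated 5 h at 37 C, then treated 24 h at 37 C. Viability measured as intracellular ATP by CellTiter-Glo luminescence after 30 min at room temperature; AC50 from Hill fits.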

The target of assay [17] is Vitamin D3 receptor (Homo sapiens) (UniProt P11473). Nature of the assay: qHTS assay for small molecule antagonists of vitamin D receptor signaling (AID 588541; calls by dose curve). An outline of the steps: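 VDR-UAS-bla HEK293T cells in 2% charcoal-stripped FBS were stimulated with 1-alpha,25-dihydroxyvitamin D3 (3 nM final) plus compound for 16 h at 37 C. The beta-lactamase CCF4 readout was normalized to 50 nM agonist and DMSO, and Hill fits gave IC50.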

The target is the same in assay [18]. Nature of the assay: qHTS assay for small molecule agonists of vitamin D receptor signaling (AID 588543; calls by dose curve;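 also: 0% = DMSO basal and 100% = reference agonist control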). Put shortly: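 qHTS in agonist mode: compound titrations stimulate a VDR-driven β-lactamase reporter in HEK293T cells over 16 h at 37 °C. Response normalized to 50 nM 1α,25-dihydroxyvitamin D3 = 100%, DMSO = 0%; Hill fitting gives EC50 and maximal response.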

Assay [19] concerns the target Bile acid receptor (Homo sapiens) (UniProt Q96RI1). The assay is described as follows: qHTS assay for small molecule antagonists of farnesoid X receptor signaling (AID 588526; calls by dose curve; also: % is scaled to controls: 0 for no effect and ±100 for the full control effect). An outline of the steps: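 Antagonist mode: titrated compounds tested against chenodeoxycholic acid stimulation (normalized to 50 uM CDCA and DMSO) in GeneBLAzer HEK293T cells for 16 h. Beta-lactamase read by CCF4 fluorescence; IC50 from Hill fits.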

For assay [20] the target is unchanged. The assay is described as follows: qHTS assay for small molecule agonists of farnesoid X receptor signaling (AID 588527; calls by dose curve;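 also: series mostly up to about 77 µM; 0% = vehicle basal and 100% = reference agonist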). Particulars: HEK293T FXR-UAS-bla, beta-lactamase ratio, 16 h; stronger effect = higher value. Put shortly:
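FXR-UAS-bla HEK293T, 10% dialyzed FBS; cpds up to 92 uM titration, 16 h 37 C; CCF4 dye 2 h RT; fluorescence. Normalized to chenodeoxycholic acid 100 uM (100%) and DMSO (0%); Hill fit gives EC50, efficacy.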

Where “and” joins values, the source holds several entries; their conditions need not be identical. Identical values can stand only once. Results filed as inconclusive are left out. Calls of active or inactive are those of the source. Unless noted, calls follow the shape of the dose curve; as a rule, active = well fitted curve in the direction sought with a large enough effect; inconclusive = small, poorly fitted or top-dose-only effect, or another doubt; inactive = no such curve, though single readings can be large; an effect the other way counts as inactive or inconclusive.

Chain of Glucocorticoid receptor (Homo sapiens) (P04150 whole entry, looked up): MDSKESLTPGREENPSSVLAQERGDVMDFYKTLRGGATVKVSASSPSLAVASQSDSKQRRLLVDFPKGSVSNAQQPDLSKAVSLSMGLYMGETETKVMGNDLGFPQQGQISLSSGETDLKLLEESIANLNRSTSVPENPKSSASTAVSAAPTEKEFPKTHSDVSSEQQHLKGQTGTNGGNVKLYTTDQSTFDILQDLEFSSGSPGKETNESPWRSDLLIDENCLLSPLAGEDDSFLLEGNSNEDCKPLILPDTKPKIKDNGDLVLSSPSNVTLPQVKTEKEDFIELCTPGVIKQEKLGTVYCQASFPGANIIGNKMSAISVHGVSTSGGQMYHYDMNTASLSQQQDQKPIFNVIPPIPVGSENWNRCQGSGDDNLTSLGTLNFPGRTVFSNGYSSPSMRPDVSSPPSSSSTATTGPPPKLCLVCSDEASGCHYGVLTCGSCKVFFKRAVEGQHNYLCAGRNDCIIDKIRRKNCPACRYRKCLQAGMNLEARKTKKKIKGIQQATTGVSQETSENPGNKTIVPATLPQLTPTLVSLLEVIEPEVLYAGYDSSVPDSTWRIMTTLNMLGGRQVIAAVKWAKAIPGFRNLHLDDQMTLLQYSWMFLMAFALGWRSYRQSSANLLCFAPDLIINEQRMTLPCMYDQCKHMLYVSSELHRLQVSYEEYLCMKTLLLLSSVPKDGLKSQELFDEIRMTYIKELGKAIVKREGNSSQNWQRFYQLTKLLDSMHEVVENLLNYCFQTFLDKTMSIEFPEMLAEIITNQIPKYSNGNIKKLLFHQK
Chain of Estrogen receptor (Homo sapiens) (P03372 whole entry, looked up): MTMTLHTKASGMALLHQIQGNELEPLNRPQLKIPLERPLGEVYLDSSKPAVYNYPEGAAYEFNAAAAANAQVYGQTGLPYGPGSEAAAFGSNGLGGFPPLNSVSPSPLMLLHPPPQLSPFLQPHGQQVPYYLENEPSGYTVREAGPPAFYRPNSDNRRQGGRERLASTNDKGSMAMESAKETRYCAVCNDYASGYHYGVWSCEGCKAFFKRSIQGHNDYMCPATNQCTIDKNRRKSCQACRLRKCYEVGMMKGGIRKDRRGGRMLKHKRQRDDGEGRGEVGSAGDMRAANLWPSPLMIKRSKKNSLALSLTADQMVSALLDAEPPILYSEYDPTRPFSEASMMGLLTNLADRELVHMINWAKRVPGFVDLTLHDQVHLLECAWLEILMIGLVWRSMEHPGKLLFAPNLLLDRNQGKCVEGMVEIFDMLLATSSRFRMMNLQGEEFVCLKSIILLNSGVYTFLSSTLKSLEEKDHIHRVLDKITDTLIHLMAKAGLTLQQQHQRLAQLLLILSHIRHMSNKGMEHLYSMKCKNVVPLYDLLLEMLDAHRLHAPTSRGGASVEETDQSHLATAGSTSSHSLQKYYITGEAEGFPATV
Chain of Thyroid hormone receptor beta (Homo sapiens) (P10828 whole entry, looked up): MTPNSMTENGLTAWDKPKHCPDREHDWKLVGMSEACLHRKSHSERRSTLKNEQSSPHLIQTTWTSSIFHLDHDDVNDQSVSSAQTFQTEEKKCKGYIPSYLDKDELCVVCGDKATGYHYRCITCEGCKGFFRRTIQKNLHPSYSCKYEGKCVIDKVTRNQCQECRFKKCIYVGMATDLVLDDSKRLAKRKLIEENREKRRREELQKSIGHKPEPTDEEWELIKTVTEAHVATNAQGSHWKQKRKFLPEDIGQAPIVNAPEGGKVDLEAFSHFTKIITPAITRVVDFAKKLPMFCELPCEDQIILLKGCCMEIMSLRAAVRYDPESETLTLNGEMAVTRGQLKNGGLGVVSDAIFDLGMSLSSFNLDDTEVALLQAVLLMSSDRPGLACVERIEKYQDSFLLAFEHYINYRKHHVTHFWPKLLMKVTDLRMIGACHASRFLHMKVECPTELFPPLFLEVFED
Chain of Nuclear receptor subfamily 1 group I member 2 (Rattus norvegicus) (Q9R1A7 whole entry, looked up): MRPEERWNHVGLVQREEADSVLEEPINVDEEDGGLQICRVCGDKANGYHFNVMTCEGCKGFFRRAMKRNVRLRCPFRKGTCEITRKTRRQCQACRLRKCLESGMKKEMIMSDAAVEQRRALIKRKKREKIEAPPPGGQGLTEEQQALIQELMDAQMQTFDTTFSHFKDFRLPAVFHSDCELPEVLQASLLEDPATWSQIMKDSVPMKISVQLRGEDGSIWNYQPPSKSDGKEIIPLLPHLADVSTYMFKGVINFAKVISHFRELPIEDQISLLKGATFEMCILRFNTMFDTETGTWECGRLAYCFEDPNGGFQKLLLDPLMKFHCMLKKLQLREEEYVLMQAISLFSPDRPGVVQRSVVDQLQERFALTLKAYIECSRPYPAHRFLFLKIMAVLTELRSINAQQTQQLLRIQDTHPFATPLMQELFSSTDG
Chain of Bile acid receptor (Homo sapiens) (Q96RI1 whole entry, looked up): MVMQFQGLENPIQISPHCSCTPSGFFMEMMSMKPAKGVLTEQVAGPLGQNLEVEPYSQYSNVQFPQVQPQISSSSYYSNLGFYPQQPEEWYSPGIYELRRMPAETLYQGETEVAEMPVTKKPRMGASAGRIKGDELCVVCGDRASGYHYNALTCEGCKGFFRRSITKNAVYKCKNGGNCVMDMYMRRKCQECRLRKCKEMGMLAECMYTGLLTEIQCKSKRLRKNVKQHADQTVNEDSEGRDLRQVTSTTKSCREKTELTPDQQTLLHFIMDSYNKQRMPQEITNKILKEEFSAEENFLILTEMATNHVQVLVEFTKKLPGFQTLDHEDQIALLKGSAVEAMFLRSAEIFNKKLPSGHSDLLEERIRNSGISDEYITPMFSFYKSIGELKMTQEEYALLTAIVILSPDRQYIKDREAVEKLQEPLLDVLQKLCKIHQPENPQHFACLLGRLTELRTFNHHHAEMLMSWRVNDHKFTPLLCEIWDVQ
Chain of Vitamin D3 receptor (Homo sapiens) (P11473 whole entry, looked up): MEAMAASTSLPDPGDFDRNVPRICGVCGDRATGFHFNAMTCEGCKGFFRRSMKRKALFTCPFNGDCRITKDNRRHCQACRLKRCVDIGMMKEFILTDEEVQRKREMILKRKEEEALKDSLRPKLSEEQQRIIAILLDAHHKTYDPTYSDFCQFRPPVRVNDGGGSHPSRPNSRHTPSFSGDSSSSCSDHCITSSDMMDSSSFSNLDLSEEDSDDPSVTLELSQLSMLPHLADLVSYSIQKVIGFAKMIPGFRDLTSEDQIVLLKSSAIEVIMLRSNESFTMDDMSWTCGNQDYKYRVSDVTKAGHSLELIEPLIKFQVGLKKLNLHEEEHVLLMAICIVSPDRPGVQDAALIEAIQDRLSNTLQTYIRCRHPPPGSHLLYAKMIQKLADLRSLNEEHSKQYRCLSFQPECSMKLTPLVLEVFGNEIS
Chain of Peroxisome proliferator-activated receptor delta (Homo sapiens) (Q03181 whole entry, looked up): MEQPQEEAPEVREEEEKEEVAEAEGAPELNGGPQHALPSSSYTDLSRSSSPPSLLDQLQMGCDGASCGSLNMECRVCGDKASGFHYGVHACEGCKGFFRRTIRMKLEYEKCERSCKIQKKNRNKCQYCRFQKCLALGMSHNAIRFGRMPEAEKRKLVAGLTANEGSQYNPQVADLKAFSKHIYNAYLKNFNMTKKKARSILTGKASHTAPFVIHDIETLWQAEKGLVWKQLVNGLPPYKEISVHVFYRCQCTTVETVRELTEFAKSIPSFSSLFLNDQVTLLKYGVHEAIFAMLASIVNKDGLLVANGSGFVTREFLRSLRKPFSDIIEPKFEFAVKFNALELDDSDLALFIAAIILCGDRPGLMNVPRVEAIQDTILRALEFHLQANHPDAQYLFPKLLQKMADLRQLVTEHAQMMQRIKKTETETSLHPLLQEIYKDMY
Chain of Cytochrome P450 3A4 (Homo sapiens) (P08684 whole entry, looked up): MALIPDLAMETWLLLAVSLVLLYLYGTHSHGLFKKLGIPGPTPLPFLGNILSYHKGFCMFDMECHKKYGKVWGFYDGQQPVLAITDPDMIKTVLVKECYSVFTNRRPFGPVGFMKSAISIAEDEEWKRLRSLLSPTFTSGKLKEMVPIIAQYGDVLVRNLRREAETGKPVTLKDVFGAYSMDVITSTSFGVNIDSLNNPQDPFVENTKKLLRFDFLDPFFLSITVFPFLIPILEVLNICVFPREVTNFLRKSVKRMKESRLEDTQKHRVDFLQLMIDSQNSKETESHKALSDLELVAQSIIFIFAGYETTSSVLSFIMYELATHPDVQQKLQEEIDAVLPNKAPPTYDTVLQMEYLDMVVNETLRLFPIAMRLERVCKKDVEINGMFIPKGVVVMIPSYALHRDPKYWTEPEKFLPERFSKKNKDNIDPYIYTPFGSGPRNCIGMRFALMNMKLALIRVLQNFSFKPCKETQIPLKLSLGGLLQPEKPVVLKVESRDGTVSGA

In the case of `ClC(Cl)=C(Cl)C(Cl)=C(Cl)Cl`, the Potency entry in assay [1], in [2], in assay [3], in assay [5], in assay [7] and in assay [10] was “inactive” each time. The activation in assay [4] was -16.2% (inactive). The max response in assay [6] is -24.7% and -5.61%; in [11], 2.24% (inactive) and -2.02% (inactive). For the same molecule, the outcome in assay [8] and in [12] was inactive. For the same molecule, the activity change % (negative = inhibition) in assay [9] is -2.4% (inactive).

`COc1ccc(N)cc1`: the Potency entry in assay [2], in [13], in assay [14], in [15], in assay [16] and in assay [5] was “inactive” in each case. Further, the Potency entry in assay [7] and in [10] was “inactive” in each case. Also, in assay [4], the activation was -7.51% (inactive) and 3.18% (inactive). The max response in [6] stood at 35%. The molecule was classed as inactive in assay [8] and in assay [12]. Moreover, the activity change % (negative = inhibition) in [9] is 8.16% (inactive) and -11.7% (inactive).

For `CCCCOCCOP(=O)(OCCOCCCC)OCCOCCCC`, the Potency entry in assay [2], in [13], in assay [14], in assay [15], in [16] and in assay [3] was “inactive” each time. Further, the Potency entry in assay [5], in assay [7] and in assay [10] was “inactive” each time. The activation in [4] is 0.713% (inactive) and -16.4% (inactive). Moreover, in assay [6], the max response was determined as 25%. Further, the result in assay [17], in [18] and in assay [8] was inactive. Also, the activity change % (negative = inhibition) in assay [9] was -2.2% (inactive) and -9.56% (inactive).

Turning to `C=CC(=C)C`, the Potency result in [1], in assay [2], in [13], in assay [14], in assay [15] and in assay [16] was “inactive” throughout. For the same molecule, the Potency entry in [3], in assay [5], in [7] and in assay [10] was “inactive” throughout. Moreover, the call in assay [19], in assay [17], in [18], in assay [8] and in [12] was inactive. In addition, the activation in [20] is -1.71% (inactive); in assay [4], -4.98% (inactive). In addition, the values for the max response in assay [6] and in assay [11] were -16.7% and 11% (inactive), respectively. For the same molecule, the activity change % (negative = inhibition) in assay [9] was 3.52% (inactive).

For the molecule `CCC[CH2][Sn]([Cl])([Cl])[Cl]`, the Potency result in [1], in assay [2], in assay [13], in assay [14], in assay [15] and in [16] was “inactive” throughout. The Potency result in assay [3], in assay [5], in assay [7] and in assay [10] was “inactive” each time. Also, the result in [19], in assay [8] and in assay [12] was inactive. The activation was -3.23% (inactive) and -2.97% (inactive) in assay [20]; -4.16% (inactive) and -3.24% (inactive) in [4]. The max response in assay [6] is 31.1% and 8.78%; in assay [11], 2.08% (inactive) and 0.146% (inactive). Further, in assay [9], the activity change % (negative = inhibition) was 9.88% (inactive).

For `CC(Cl)Cl`, the Potency entry in assay [2], in assay [13], in [14], in assay [15], in assay [16] and in assay [3] was “inactive” throughout. For the same molecule, the Potency entry in assay [5], in assay [7] and in assay [10] was “inactive” throughout. Also, the molecule was classed as inactive in assay [19], in [17], in assay [18] and in assay [12]. Also, the activation in assay [20] was -0.0258% (inactive); in assay [4] it was -9.28% (inactive). Moreover, the max response in assay [6] was 2.53%; in assay [11], -1.43% (inactive). Moreover, the activity change % (negative = inhibition) in [9] is -1.63% (inactive).

For the molecule `O=[N+]([O-])c1cccc2ccccc12`, the Potency result in assay [1], in [2], in assay [13], in assay [14], in [15] and in assay [16] was “inactive” each time. Moreover, the Potency result in [3] and in [7] was “inactive” throughout. Moreover, the max response was -7.08% and 18.1% in [6]; 5.16% (inactive) and 1.63% (inactive) in assay [11]. Also, the molecule was called inactive in assay [8] and in assay [12]. The activity change % (negative = inhibition) in assay [9] is 7.72% (inactive) and 4.17% (inactive).

For the origin of these results see PubChem BioAssay (NCATS).
